Test results taken from PubChem BioAssay.
Calls of active or inactive are those of the source.

Key:
[1] = system: Plasmodium falciparum Sir2 (PF13_0152, Sir2A); test: Plasmodium falciparum Sir2A binding compounds – biochemical, small-molecule microarray, 635 nm fluorescence, primary screen (AID 1098); conditions: fluorescence 635 nm, higher = more signal;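 also: score merges spot fluorescence intensity with its signal-to-noise ratio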
[2] = probe aDKK1 binding to arrayed compounds – biochemical, biotinylated probe, 635/667 nm fluorescence, primary screen (AID 1099); conditions: small-molecule microarray, higher = more signal;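 also: score merges 667nm spot fluorescence with signal to noise across triplicate slides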
[3] = probe aCHRDL2 binding to arrayed compounds – biochemical, biotinylated probe, 635/667 nm fluorescence, primary screen (AID 1100); conditions: small-molecule microarray, higher = more signal
[4] = change in splice reporter luminescence, either direction, cell-based, HEK293, spliceosome inhibition project, primary screen (AID 1101); conditions: HEK293 splicing luciferase reporter, 24 h, higher = more signal, called active from +8 up or from −8 down;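 also: HEK293 cells carrying a splicing-competent luciferase reporter gene; test concentration not given here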
[5] = target: Fibroblast growth factor 10 (Homo sapiens) (UniProt O15520); test: compounds binding fibroblast growth factor 10 – biochemical, small-molecule microarray, 635 nm fluorescence, primary screen (AID 1102); conditions: FGF10 binding, fluorescence 635 nm, higher = more signal
[6] = system: glycogen synthase kinase-3 (GSK3A per assay name; protocol says GSK3B); test: compounds binding glycogen synthase kinase-3 – biochemical, small-molecule microarray, 635 nm fluorescence, GSK3A, primary screen (AID 1103); conditions: fluorescence 635 nm, higher = more signal; also: the record names both GSK3A and GSK3B
[7] = target: Epidermal growth factor receptor (Homo sapiens) (UniProt P00533); test: compounds binding epidermal growth factor receptor – biochemical, small-molecule microarray, 635 nm fluorescence, primary screen (AID 1104); conditions: EGFR binding, higher = more signal;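 also: score merges 667 nm emission intensity with spot signal to noise over triplicate slides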
[8] = target: Follistatin-related protein 3 (Homo sapiens) (UniProt O95633); test: compounds binding follistatin-related protein 3 – biochemical, small-molecule microarray, 635 nm fluorescence, primary screen (AID 1105); conditions: FSTL3 binding, higher = more signal;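 also: score merges emission near 667 nm and signal to noise per printed spot across three slides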
[9] = target: Dickkopf-related protein 1 (Homo sapiens) (UniProt O94907); test: small molecules binding DKK1 protein – biochemical, small-molecule microarray, 635 nm fluorescence scan, primary screen (AID 1106); conditions: higher = more signal;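 also: score merges emission near 667 nm with signal to noise over three replicate slides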
[10] = system: Inhibin beta A chain (activin A); test: small molecules binding activin A – biochemical, small-molecule microarray, 635 nm fluorescence scan, primary screen (AID 1107); conditions: INHBA, higher = more signal;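 also: mouse activin A protein probed at 4.33 µg/mL on printed slides; score merges bound-protein fluorescence near 667 nm with spot signal-to-noise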
[11] = system: Human papillomavirus type 1a protein E7 (residues 44-93); test: small molecules binding HPV E7 44-93 – biochemical, small-molecule microarray, residues 44-93, 635 nm fluorescence, primary screen (AID 1108); conditions: fluorescence 635 nm, higher = more signal;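 also: E7 fragment applied at 1 µg/mL in TBST for 1 h at 4 C; score combines spot fluorescence with its signal to noise ratio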
[12] = hepatitis C replication reporter changes, two-sided – Huh7 cells, luciferase reporter, HCV replication inhibitor project, primary screen (AID 1109); conditions: Huh7 HCV replicon luciferase reporter, 48 h; higher = more signal;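 also: huh7 hepatoma cells harbouring a luciferase neomycin HCV replicon reporter; luciferase luminescence as measure of HCV replicon replication; test concentration not given here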
[13] = target: Left-right determination factor 2 (Homo sapiens) (UniProt O00292); test: small molecules binding LEFTY2 protein – biochemical, small-molecule microarray, 635 nm fluorescence scan, primary screen (AID 1110); conditions: higher = more signal
[14] = target: Calmodulin-1 (Homo sapiens) (UniProt P0DP23); test: small molecules binding calmodulin-1 with EGTA – biochemical, small-molecule microarray, Cy5-labelled CALM1, profiling panel (AID 1111); conditions: Cy5-CALM1 binding fluorescence, higher = more signal;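 also: labelled calmodulin applied in Tris saline Tween buffer holding calcium plus EGTA and DTT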
[15] = target: Calmodulin-1 (Homo sapiens) (UniProt P0DP23); test: small molecules binding Ca-loaded calmodulin-1 – biochemical, small-molecule microarray, Cy5-labelled CALM1, plus calcium, artefact control for SMM control-protein annotation, profiling panel (AID 1112); conditions: Cy5-CALM1 binding fluorescence, higher = more signal;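 also: score merges spot fluorescence with signal to noise from triplicate slides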
[16] = probe aWnt5a binding to arrayed compounds – biochemical, biotinylated probe, 635/667 nm fluorescence, primary screen (AID 1113); conditions: small-molecule microarray, higher = more signal;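 also: score merges 667 nm fluorescence intensity with signal-to-noise per printed feature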
[17] = probe aShh binding to arrayed compounds – biochemical, biotinylated probe, 635/667 nm fluorescence, primary screen (AID 1114); conditions: small-molecule microarray, higher = more signal;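 also: probe is biotin-labelled aShh protein from a stem cell growth factor screen; measures binding of labelled protein to compounds printed on the slide; score merges feature fluorescence at 667 nm with signal-to-noise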
[18] = probe aNog binding to arrayed compounds – biochemical, biotinylated probe, 635/667 nm fluorescence, primary screen (AID 1115); conditions: small-molecule microarray, higher = more signal;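 also: probe is biotinylated aNog protein used at 0.15 µg/mL for 1 h at 4 C; z-score combines 667 nm fluorescence of each spot with its signal to noise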
[19] = target: Torsin-1A-interacting protein 1 (Homo sapiens) (UniProt Q5JTV8); test: compound microarray binding of lysate hLAP1 – cell lysate, small-molecule microarray, COS7 lysate, 635/667 nm fluorescence, primary screen (AID 1116); conditions: 635 nm fluorescence, higher = more signal
[20] = target: Alpha-bungarotoxin (Bungarus multicinctus) (UniProt P60615); test: compounds binding labelled alpha-BTX control protein – biochemical, small-molecule microarray, Alexa647 label, 635/667 nm fluorescence, artefact control for SMM control protein annotation, profiling panel (AID 1117); conditions: alpha-BTX-A647 binding fluorescence, higher = more signal
Sequence of Alpha-bungarotoxin (Bungarus multicinctus) (P60615 whole entry, looked up): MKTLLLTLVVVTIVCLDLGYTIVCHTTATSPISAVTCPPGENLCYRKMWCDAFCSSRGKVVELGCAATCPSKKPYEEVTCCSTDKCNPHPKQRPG

Sequence of Follistatin-related protein 3 (Homo sapiens) (O95633 whole entry, looked up): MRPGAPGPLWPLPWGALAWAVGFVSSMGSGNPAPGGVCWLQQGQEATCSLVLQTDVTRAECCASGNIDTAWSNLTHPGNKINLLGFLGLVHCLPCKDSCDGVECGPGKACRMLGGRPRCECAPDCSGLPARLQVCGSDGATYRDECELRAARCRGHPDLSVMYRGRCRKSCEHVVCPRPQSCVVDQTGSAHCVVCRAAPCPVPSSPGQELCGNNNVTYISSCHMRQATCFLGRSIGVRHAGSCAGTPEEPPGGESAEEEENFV
Sequence of Epidermal growth factor receptor (Homo sapiens) (P00533 whole entry, looked up): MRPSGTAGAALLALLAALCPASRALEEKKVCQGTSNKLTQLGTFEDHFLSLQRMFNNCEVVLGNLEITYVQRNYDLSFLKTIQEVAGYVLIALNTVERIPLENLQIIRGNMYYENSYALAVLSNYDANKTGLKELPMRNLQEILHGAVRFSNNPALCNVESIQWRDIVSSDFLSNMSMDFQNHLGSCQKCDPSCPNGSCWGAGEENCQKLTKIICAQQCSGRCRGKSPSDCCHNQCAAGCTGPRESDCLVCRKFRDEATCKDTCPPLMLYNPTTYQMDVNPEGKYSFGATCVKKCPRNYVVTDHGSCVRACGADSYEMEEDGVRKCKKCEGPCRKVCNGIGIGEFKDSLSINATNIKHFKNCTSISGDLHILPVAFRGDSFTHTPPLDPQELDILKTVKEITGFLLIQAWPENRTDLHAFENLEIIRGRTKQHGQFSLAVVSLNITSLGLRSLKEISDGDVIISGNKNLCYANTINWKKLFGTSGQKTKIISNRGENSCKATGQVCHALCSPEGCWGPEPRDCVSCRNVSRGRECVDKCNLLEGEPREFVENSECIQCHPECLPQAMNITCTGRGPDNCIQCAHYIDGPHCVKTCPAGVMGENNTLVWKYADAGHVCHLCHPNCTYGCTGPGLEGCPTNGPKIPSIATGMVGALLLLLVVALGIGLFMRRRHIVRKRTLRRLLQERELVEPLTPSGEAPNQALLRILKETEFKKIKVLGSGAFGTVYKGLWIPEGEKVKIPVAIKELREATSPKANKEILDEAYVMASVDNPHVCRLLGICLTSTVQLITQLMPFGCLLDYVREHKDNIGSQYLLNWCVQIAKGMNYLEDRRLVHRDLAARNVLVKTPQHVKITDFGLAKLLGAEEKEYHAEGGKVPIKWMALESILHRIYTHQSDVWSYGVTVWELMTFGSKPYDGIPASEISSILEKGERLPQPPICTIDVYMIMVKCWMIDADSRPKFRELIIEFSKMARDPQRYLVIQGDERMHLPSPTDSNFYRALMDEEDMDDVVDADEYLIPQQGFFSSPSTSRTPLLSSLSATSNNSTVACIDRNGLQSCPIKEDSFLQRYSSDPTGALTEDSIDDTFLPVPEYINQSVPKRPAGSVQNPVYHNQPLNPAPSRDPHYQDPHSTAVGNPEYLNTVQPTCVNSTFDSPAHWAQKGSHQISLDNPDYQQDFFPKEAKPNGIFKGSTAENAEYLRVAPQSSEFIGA
Sequence of Dickkopf-related protein 1 (Homo sapiens) (O94907 whole entry, looked up): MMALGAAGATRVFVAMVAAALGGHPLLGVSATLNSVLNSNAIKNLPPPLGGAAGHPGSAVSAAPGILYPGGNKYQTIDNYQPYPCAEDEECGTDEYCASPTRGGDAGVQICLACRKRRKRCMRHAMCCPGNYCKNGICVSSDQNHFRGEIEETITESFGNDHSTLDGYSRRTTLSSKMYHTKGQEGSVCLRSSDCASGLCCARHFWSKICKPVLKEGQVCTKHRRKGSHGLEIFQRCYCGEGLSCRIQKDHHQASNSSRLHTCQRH
Sequence of Fibroblast growth factor 10 (Homo sapiens) (O15520 whole entry, looked up): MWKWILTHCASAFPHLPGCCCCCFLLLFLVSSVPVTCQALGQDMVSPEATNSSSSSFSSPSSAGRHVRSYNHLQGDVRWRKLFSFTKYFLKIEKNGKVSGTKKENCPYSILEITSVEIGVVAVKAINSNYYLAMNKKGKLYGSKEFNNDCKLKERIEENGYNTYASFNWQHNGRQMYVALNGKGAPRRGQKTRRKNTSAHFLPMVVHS
Sequence of Torsin-1A-interacting protein 1 (Homo sapiens) (Q5JTV8 whole entry, looked up): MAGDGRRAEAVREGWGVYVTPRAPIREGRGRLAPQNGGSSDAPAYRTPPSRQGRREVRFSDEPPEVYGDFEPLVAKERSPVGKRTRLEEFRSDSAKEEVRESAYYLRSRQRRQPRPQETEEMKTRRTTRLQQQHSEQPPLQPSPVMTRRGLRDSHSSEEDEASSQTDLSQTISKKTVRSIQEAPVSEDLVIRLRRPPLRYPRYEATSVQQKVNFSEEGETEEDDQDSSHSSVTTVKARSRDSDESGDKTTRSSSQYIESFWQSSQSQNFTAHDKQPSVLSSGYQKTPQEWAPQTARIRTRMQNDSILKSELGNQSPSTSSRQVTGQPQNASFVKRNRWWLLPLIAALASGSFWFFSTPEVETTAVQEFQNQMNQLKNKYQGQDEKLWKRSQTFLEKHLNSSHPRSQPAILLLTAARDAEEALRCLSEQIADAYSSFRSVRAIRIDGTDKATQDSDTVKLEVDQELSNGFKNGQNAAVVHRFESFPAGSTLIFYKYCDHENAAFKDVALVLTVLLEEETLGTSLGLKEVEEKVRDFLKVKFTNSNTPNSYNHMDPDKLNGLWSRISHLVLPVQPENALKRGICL
Sequence of Left-right determination factor 2 (Homo sapiens) (O00292 whole entry, looked up): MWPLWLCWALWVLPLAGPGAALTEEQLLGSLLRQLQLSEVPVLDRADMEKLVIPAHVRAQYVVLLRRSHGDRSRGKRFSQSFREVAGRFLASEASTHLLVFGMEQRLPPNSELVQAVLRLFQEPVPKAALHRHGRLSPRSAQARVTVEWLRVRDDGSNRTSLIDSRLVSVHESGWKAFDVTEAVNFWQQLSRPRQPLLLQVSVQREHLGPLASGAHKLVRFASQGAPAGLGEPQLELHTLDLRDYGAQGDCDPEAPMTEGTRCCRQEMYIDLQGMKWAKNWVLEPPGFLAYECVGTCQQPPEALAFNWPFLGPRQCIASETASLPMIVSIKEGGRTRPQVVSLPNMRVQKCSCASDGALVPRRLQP

Compound: O=C(NC1CC1)[C@@H]1c2ccccc2C(=O)N(Cc2ccccc2C(F)(F)F)[C@H]1c1ccc(CO)cc1
- composite z-score [1]: 0.271
- composite z-score [2]: 0.561
- composite z-score [3]: 0.341
- z-score [4]: -0.0246 (inactive)
- composite z-score [5]: 0.554
- composite z-score [6]: 1.27
- composite z-score [7]: 0.388
- composite z-score [8]: 0.471
- composite z-score [9]: 0.113
- composite z-score [10]: 0.708
- composite z-score [11]: 1.06
- z-score [12]: -0.639
- composite z-score [13]: 0.319
- composite z-score [14]: 0.64
- composite z-score [15]: 0.585
- composite z-score [16]: -0.0977
- composite z-score [17]: 0.172
- composite z-score [18]: 0.0272
- composite z-score [19]: 0.714
- composite z-score [20]: 0.353

Compound: C=CCNC(=O)[C@@H]1[C@H]2C(=O)O[C@H](c3ccccc3)[C@H](c3ccccc3)N2[C@H](c2ccc(O)cc2)[C@@]12C(=O)N(C(=O)OCCOC)c1ccc(C#Cc3ccc(OC)cc3)cc12
- composite z-score [1]: 1.12
- composite z-score [2]: 0.51
- composite z-score [3]: -0.382
- z-score [4]: -1.16 (inactive)
- composite z-score [5]: 0.793
- composite z-score [6]: 1.3
- composite z-score [7]: 0.541
- composite z-score [8]: 0.62
- composite z-score [9]: 1.12
- composite z-score [10]: -0.071
- composite z-score [11]: 1.13
- z-score [12]: -1.77
- composite z-score [13]: 0.638
- composite z-score [14]: 1.75
- composite z-score [15]: 0.185
- composite z-score [16]: -0.0368
- composite z-score [17]: -0.0011
- composite z-score [18]: 0.315
- composite z-score [19]: 1.13
- composite z-score [20]: 0.579
